Where a name gives a salt, the structure may show the parent alone.
Experiments:
Experiment in all cases: normalised indicator fluorescence (fraction of RNA + indicator signal without compound); higher = less displacement of indicator (weaker competition)
Conditions in all cases: compound concentration: 5 uM, 30 min
[1] = system: SARS-CoV-2 low-rank motif (SARS-low)
How it was run: (§1)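 Indicator fluorescence, corrected by subtracting the buffer-plus-indicator blank and normalized to the RNA-plus-indicator signal without compound, is given as the mean of two independent experiments. The buffer was 20 mM phosphate pH 7.0, 20 mM NaCl and 80 mM KCl, with TO-PRO-1 or TO-PRO-3 and RNA in 96-well plates. Plates were read 30 min after compound addition (about 5 uM final) on an Infinite 200 PRO, exciting at 485 or 620 nm.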

hsa-mir-191 loop = system: hsa-mir-191 loop
How it was run: as §1

hsa-mir-21 loop = system: hsa-mir-21 loop
How it was run: as §1

hsa-mir-221 loop = system: hsa-mir-221 loop
How it was run: as §1

hsa-mir-374a loop = system: hsa-mir-374a loop
How it was run: as §1

hsa-mir-6850 loop = system: hsa-mir-6850 loop
How it was run: as §1

[2] = indicator: TO-PRO-1 0.1 uM, RNA concentration: 0.1 uM
[3] = indicator: TO-PRO-3 0.5 uM, RNA concentration: 0.5 uM

Compound: Cc1cc(C(C)(C)C)c(O)c(C(C)(C)C)c1
- normalised indicator fluorescence [1, 2]: 1.26
- normalised indicator fluorescence [1, 3]: 1.23

Compound: O=c1ncn2nc(Sc3ccc(F)cc3F)ccc2c1-c1c(Cl)cccc1Cl [Neflamapimod]
- normalised indicator fluorescence [1, 2]: 1.2
- normalised indicator fluorescence [1, 3]: 1.17

Compound: CCCC(C(=O)OCCN(CC)CC)(c1ccccc1)c1ccccc1 [Proadifen hydrochloride]
- normalised indicator fluorescence [1, 2]: 1.28
- normalised indicator fluorescence [1, 3]: 1.04

Compound: COc1nccnc1NS(=O)(=O)c1ccc(NC(=O)/C=C/c2ccc([N+](=O)[O-])s2)cc1 [Necrosulfonamide]
- normalised indicator fluorescence [1, 2]: 1.16
- normalised indicator fluorescence [1, 3]: 0.996

Compound: CCc1cc(C(N)=S)ccn1 [Ethinamide]
- normalised indicator fluorescence [1, 2]: 1.15
- normalised indicator fluorescence [1, 3]: 1.12

Compound: O=C(O)/C=C/c1ccc(Cn2ccnc2)cc1 [Ozagrel hydrochloride]
- normalised indicator fluorescence [1, 2]: 1.1
- normalised indicator fluorescence [1, 3]: 1.09

Compound: CN(C)C[C@@H]1CCn2cc(c3ccccc32)C2=C(C(=O)NC2=O)c2cn(c3ccccc23)CCO1 [Ruboxistaurin hydrochloride]
- normalised indicator fluorescence [1, 2]: 1.14
- normalised indicator fluorescence [1, 3]: 0.961

Compound: CN1CCN(c2ccc(C(=O)Nc3n[nH]c4ccc(Cc5cc(F)cc(F)c5)cc34)c(NC3CCOCC3)c2)CC1 [Entrectinib]
- normalised indicator fluorescence [1, 2]: 1.16
- normalised indicator fluorescence [1, 3]: 1.39

Compound: Cn1cc(-c2ccc3c(c2)CCN3C(=O)Cc2cccc(C(F)(F)F)c2)c2c(N)ncnc21
- normalised indicator fluorescence [1, 2]: 1.35
- normalised indicator fluorescence [1, 3]: 1.24

Compound: N=C(NCCCCCCNC(=N)NC(=N)Nc1ccc(Cl)cc1)NC(=N)Nc1ccc(Cl)cc1 [Chlorhexidine hydrochloride]
- normalised indicator fluorescence [1, 2]: 1.01
- normalised indicator fluorescence [1, 3]: 1.01

Compound: CNC(=O)c1ccc(C)c(-n2c(C)cc(OCc3ccc(F)cc3F)c(Br)c2=O)c1
- normalised indicator fluorescence [1, 2]: 1.01
- normalised indicator fluorescence [1, 3]: 1.07

Compound: C1CCN2C[C@@H]3C[C@@H](CN4CCCC[C@@H]34)[C@H]2C1 [(-)-Sparteine sulfate pentahydrate]
- normalised indicator fluorescence [1, 2]: 1.05
- normalised indicator fluorescence [1, 3]: 0.993

Compound: CC(C)=CCC[C@](C)(O[C@@H]1O[C@H](CO)[C@@H](O)[C@H](O)[C@H]1O)[C@H]1CC[C@]2(C)[C@@H]1[C@H](O)C[C@@H]1[C@@]3(C)CC[C@H](O)C(C)(C)[C@@H]3[C@@H](O[C@@H]3O[C@H](CO)[C@@H](O)[C@H](O)[C@H]3O[C@@H]3OC[C@@H](O)[C@H](O)[C@H]3O)C[C@]12C [Notoginsenoside R1]
- normalised indicator fluorescence [1, 2]: 1.23
- normalised indicator fluorescence [1, 3]: 1.26

Compound: NC(=O)c1ccc(N(C(N)=O)c2c(F)cccc2F)nc1-c1ccc(F)cc1F
- normalised indicator fluorescence [1, 2]: 1.28
- normalised indicator fluorescence [1, 3]: 1.21

Compound: CC1(C)CC(=O)c2c(C(F)(F)F)nn(-c3ccc(C(N)=O)c(N[C@H]4CC[C@H](O)CC4)c3)c2C1
- normalised indicator fluorescence [1, 2]: 1.02
- normalised indicator fluorescence [1, 3]: 1.08

Compound: O=C(O)/C=C/c1ccc(Cn2ccnc2)cc1 [Ozagrel]
- normalised indicator fluorescence [1, 2]: 1.09
- normalised indicator fluorescence [1, 3]: 1.21

Compound: O=C1CCc2ccccc2C1 [Beta-Tetralone]
- normalised indicator fluorescence [1, 2]: 1.19
- normalised indicator fluorescence [1, 3]: 1.2

Compound: O=C1C[C@@H](c2ccc(O)cc2)Oc2cc(O)cc(O)c21 [Naringenin]
- normalised indicator fluorescence [1, 2]: 1.03
- normalised indicator fluorescence [1, 3]: 1.12

Compound: Fc1ccc(-c2nc3n(c2-c2ccncc2)CCS3)cc1
- normalised indicator fluorescence [1, 2]: 1.3
- normalised indicator fluorescence [1, 3]: 1.15

Compound: CCNC(=O)c1noc(-c2cc(Cl)c(O)cc2O)c1-c1ccc(OC)cc1
- normalised indicator fluorescence [1, 2]: 1.27
- normalised indicator fluorescence [1, 3]: 1.43

Compound: COc1ccc(-c2nc(-c3cc(C(F)(F)F)cc(C(F)(F)F)c3)n(Cc3ccc(C(N)=O)cc3)c2-c2ccc(OC)cc2)cc1 [Apoptozole]
- normalised indicator fluorescence [1, 2]: 1.12
- normalised indicator fluorescence [1, 3]: 1.14

Compound: N=C(NCCCCCCNC(=N)NC(=N)Nc1ccc(Cl)cc1)NC(=N)Nc1ccc(Cl)cc1 [Chlorhexidine]
- normalised indicator fluorescence [1, 2]: 1.11
- normalised indicator fluorescence [1, 3]: 1.16

Compound: O=c1ccc2ccc(O)cc2o1 [7-Hydroxycoumarin]
- normalised indicator fluorescence [1, 2]: 1.25
- normalised indicator fluorescence [1, 3]: 1.16

Compound: C[C@H](CCC(=O)NCCS(=O)(=O)O)[C@H]1CC[C@H]2[C@@H]3[C@@H](O)C[C@@H]4C[C@H](O)CC[C@]4(C)[C@H]3CC[C@]12C [Tauroursodeoxycholic Acid]
- normalised indicator fluorescence [1, 2]: 1.21
- normalised indicator fluorescence [1, 3]: 1.52

Compound: Oc1cc(O)c2c(c1)O[C@H](c1ccc(O)c(O)c1)[C@@H](O)C2 [(+)-Catechin Hydrate]
- normalised indicator fluorescence [1, 2]: 0.966
- normalised indicator fluorescence [1, 3]: 1.16

Compound: C[C@H]1[C@H](C)CC[C@]2(C(=O)O[C@@H]3O[C@H](CO[C@@H]4O[C@H](CO)[C@@H](O[C@@H]5O[C@H](C)[C@H](O)[C@@H](O)[C@H]5O)[C@H](O)[C@H]4O)[C@@H](O)[C@H](O)[C@H]3O)CC[C@]3(C)C(=CC[C@@H]4[C@@]5(C)C[C@@H](O)[C@H](O)[C@@](C)(CO)[C@@H]5CC[C@]43C)[C@H]12 [Asiaticoside]
- normalised indicator fluorescence [1, 2]: 1.05
- normalised indicator fluorescence [1, 3]: 1.3

Compound: O=CN1CC/C(=C/c2ccc3c(c2)OCO3)C1=O
- normalised indicator fluorescence [1, 2]: 1.02
- normalised indicator fluorescence [1, 3]: 1.08

Compound: CO[C@H]1/C=C/O[C@@]2(C)Oc3c(C)c(O)c4c(c3C2=O)C2=NC3(CCN(CC(C)C)CC3)NC2=C(NC(=O)/C(C)=C\C=C\[C@H](C)[C@H](O)[C@@H](C)[C@@H](O)[C@@H](C)[C@H](OC(C)=O)[C@@H]1C)C4=O [Rifabutin]
- normalised indicator fluorescence [1, 2]: 1.1
- normalised indicator fluorescence [1, 3]: 1.16

Compound: COc1c(C)cnc(Cn2cnc3c(Cl)nc(N)nc32)c1C
- normalised indicator fluorescence [1, 2]: 1.13
- normalised indicator fluorescence [1, 3]: 1.17

Compound: O=C(Nc1ccc2[nH]nc(-c3ccncc3)c2c1)[C@@H]1CCN(CC(=O)N2CCN(c3ccc(-c4ncccn4)cc3)CC2)C1
- normalised indicator fluorescence [1, 2]: 1.11
- normalised indicator fluorescence [1, 3]: 1.26

Compound: N#Cc1c(NC(=O)c2cccc3ccccc23)sc2c1CCCC2
- normalised indicator fluorescence [1, 2]: 1.03
- normalised indicator fluorescence [1, 3]: 1.1

Compound: O=C(/C=C/C=C/c1ccc2c(c1)OCO2)N1CCCCC1 [Piperine]
- normalised indicator fluorescence [1, 2]: 1.02
- normalised indicator fluorescence [1, 3]: 1.15

Compound: CC(=O)Oc1c(C)c(C)c2c(c1C)CCC(C)(CCC[C@H](C)CCC[C@H](C)CCCC(C)C)O2 (some centres not stated) [Vitamin E Acetate]
- normalised indicator fluorescence [1, 2]: 1.05
- normalised indicator fluorescence [1, 3]: 1.21

Compound: CN1CCN(c2nc(C3=C(c4c[nH]c5ccccc45)C(=O)NC3=O)c3ccccc3n2)CC1 [Sotrastaurin]
- normalised indicator fluorescence [1, 2]: 1.4
- normalised indicator fluorescence [1, 3]: 1.29

Compound: COc1ccc(C(=C2C(=O)Nc3ccccc32)c2ccc(OC)cc2)cc1
- normalised indicator fluorescence [1, 2]: 1.38
- normalised indicator fluorescence [1, 3]: 1.17

Compound: C[C@@H]1O[C@@H](O[C@H]2[C@H](Oc3cc(O)c4c(c3)O[C@H](c3ccc(O)cc3)CC4=O)O[C@H](CO)[C@@H](O)[C@@H]2O)[C@H](O)[C@H](O)[C@H]1O [Naringin]
- normalised indicator fluorescence [1, 2]: 1.14
- normalised indicator fluorescence [1, 3]: 1.13

Compound: CC1=CC(=O)c2c(O)cccc2C1=O [Plumbagin]
- normalised indicator fluorescence (hsa-mir-191 loop; [2]): 1.02
- normalised indicator fluorescence (hsa-mir-191 loop; [3]): 1.01
- normalised indicator fluorescence (hsa-mir-21 loop; [2]): 0.979
- normalised indicator fluorescence (hsa-mir-21 loop; [3]): 0.979
- normalised indicator fluorescence (hsa-mir-221 loop; [2]): 1.02
- normalised indicator fluorescence (hsa-mir-221 loop; [3]): 1.05
- normalised indicator fluorescence (hsa-mir-374a loop; [2]): 1.17
- normalised indicator fluorescence (hsa-mir-374a loop; [3]): 1.15
- normalised indicator fluorescence (hsa-mir-6850 loop; [2]): 0.922
- normalised indicator fluorescence (hsa-mir-6850 loop; [3]): 1.01

Compound: COc1ccc2c(c[n+](C)c3c4cc5c(cc4ccc23)OCO5)c1OC [Chelerythrine chloride]
- normalised indicator fluorescence (hsa-mir-191 loop; [2]): 0.626
- normalised indicator fluorescence (hsa-mir-191 loop; [3]): 0.656
- normalised indicator fluorescence (hsa-mir-21 loop; [2]): 0.586
- normalised indicator fluorescence (hsa-mir-21 loop; [3]): 0.724
- normalised indicator fluorescence (hsa-mir-221 loop; [2]): 0.568
- normalised indicator fluorescence (hsa-mir-221 loop; [3]): 0.592
- normalised indicator fluorescence (hsa-mir-374a loop; [2]): 1.01
- normalised indicator fluorescence (hsa-mir-374a loop; [3]): 1.02
- normalised indicator fluorescence (hsa-mir-6850 loop; [2]): 0.335
- normalised indicator fluorescence (hsa-mir-6850 loop; [3]): 0.494

From the supplement of paper PMC11865577
